Drawing on ChEMBL document CHEMBL4513216, “Probing the Open Global Health Chemical Diversity Library for Multistage-Active Starting Points for Next-Generation Antimalarials” (ACS Infect Dis, 2020), this text covers INHIBITION for 54 compounds.

SMILES strings stand for the structures. The whole screen tested about 65,000 compounds, of which about 2,100 (3.2%) showed an effect of 50% or more. The median lay at about -52%. This is one part of a sample in which strong results are shown more often than they occur.

The assay relates to Plasmodium falciparum. Put plainly: Screen against P. falciparum Asexual Blood Stage (ABS), at 5uM. The format is functional, Dd2. The conditions noted are these: tested at 5 uM.
`c1cnc(NC[C@H]2OC[C@@H]3CCN(Cc4ccncc4)C[C@@H]32)nc1`: the INHIBITION is listed as -102%.

Regarding `c1cc(CN2CC[C@@H]3CN(c4cnccn4)C[C@@H]3C2)ccn1`, the INHIBITION was -72.2%. For `Fc1ccc(OCCNC2CCN(Cc3ccncc3)CC2)c(F)c1`, the INHIBITION was 74.2%. The figure for `CNc1ncccc1C(=O)N1CCC2(CCN(C)C2)CC1` is -89.3%. The figure for `Cc1ncc(CNCCO)c2cc(C(=O)c3ccc(Br)cc3)oc12` is 89.3%; for `O=C1C[C@@H]2CC[C@H](CN1)N2C1CSCCSC1` it is -45.6%; for `O=C1NC[C@H]2CN(Cc3nccs3)CCN12` it is -41.7%. The figure for `c1cnc(N2CC3(CCN(Cc4ccncc4)C3)C2)nc1` is -104%; for `Fc1ccc(CN2CCC3(CC2)CCN(Cc2nccs2)CC3)cc1` it is 86.6%. On to `Cc1ccc(CN2CCC3(CC2)CCN(Cc2ccoc2)CC3)cc1`, for which the INHIBITION came to 92.7%. Consider `c1cc(CN2CCCC23CCCN(Cc2ccoc2)C3)ccn1` (centres undefined), for which the INHIBITION is on record as -105%. Consider `O=C1Nc2ccccc2C12CCN(Cc1nccs1)CC2`, for which the INHIBITION is -15.8%. The figure for `Cn1ccnc1CN1CC2(CCN(Cc3ccncc3)C2)C1` is -45.8%; for `Cc1ccc(CN2CCC3(CC2)CCN(Cc2ccco2)CC3)cc1` it is 91.7%; for `C[C@H]1C[C@@H]2CCN(Cc3ccco3)C[C@H]2O1` it is -32%. Take `Cc1ccc(CN2CCC3(CCN(Cc4ccncc4)CC3)CC2)cc1`: the INHIBITION amounted to 78.3%. As to `CN1CCN(Cc2ccco2)Cc2cccnc21`, the INHIBITION is -15.8%. `O=C1CC2(CCN(Cc3ccoc3)C2)CN1c1cncnc1` (centres undefined): the INHIBITION was -51.3%.

Take `O=C1CSC(c2ccc(Cl)cc2Cl)c2c(n(C3CCOCC3)[nH]c2=O)N1` (centres undefined): the INHIBITION was -37.1%. `O=C(NCC1CC[C@@]2(CNCCOC2)O1)c1cccnc1` (some centres undefined): the INHIBITION is reported as -65.9%. In the case of `Cc1n[nH]c2c1C(c1ccsc1)SCC(=O)N2` (centres undefined), the INHIBITION is recorded as -110%. With `c1cncc(OC[C@]23COC[C@H]2CN(C2CCOCC2)C3)c1`, the INHIBITION is on record as -10.4%. Turning to `CCCOc1ccc2ccccc2c1CN1CC[C@@]2(O)CCNC[C@H]2C1`, the INHIBITION is reported as 93.2%.

For the compound `CSCCCN1CC[C@@]2(O)CCN(c3ncccn3)C[C@H]2C1`, the INHIBITION stood at 16.4%.

Regarding `O=C(O)[C@]12CCCN(C3CCOC3)C[C@H]1CN(c1ncccn1)C2` (some centres undefined), the INHIBITION is reported as -128%.

`CN(C)C(=O)c1ccc(-c2cccc3c2CCNC3)cc1`: the INHIBITION was -115%. For the compound `Oc1ccc(N2CCN(Cc3ccc(F)cc3Br)CC2)cc1`, the INHIBITION is -85.8%.

As for `OC1(c2ccc(F)cc2)CCN(Cc2ccccc2N2CCCC2)CC1`, the INHIBITION was found to be 71.9%. With `O=C(NCC1CC1)[C@@H]1C[C@@H]2OCCN[C@@H]2C1`, the INHIBITION is -55.3%. On to `O=C1NCC[C@]12CN(Cc1cccnc1)C[C@H]2c1ccccc1`, for which the INHIBITION is -11.5%. The figure for `Cc1ccccc1N1CCCN(CC2(O)CCCNC2)CC1` (centres undefined) is 87.7%. In the case of `Cc1nc2c(C)cccc2cc1C(=O)N1CCC2(CCCNC2)C1` (centres undefined), the INHIBITION was -31.7%.

Consider `Cc1cccc(CN2CCC23CCCNC3)n1` (centres undefined), for which the INHIBITION is given as 12%.

For `CC(=O)N1CC2(CCNCC2)c2cc(C)ccc21`, the INHIBITION is 1.98%.

As for `Cc1ccc(C)c(N2CCN(CC3(O)CCNC3)CC2)c1` (centres undefined), the INHIBITION is recorded as 85.9%. Take `Cc1cnn(CC(C)NCc2ccc(C#N)cc2F)c1` (centres undefined): the INHIBITION was -84.2%. For `c1cc(CN2CCO[C@H]3[C@H](OCC4CCCC4)CC[C@@H]32)ccn1`, the INHIBITION is given as -71.1%. Regarding `CN(C)CCN(C)C[C@H]1CN2CC[C@H]1C[C@@H]2CNC(=O)Nc1ccsc1`, the INHIBITION is -49.3%.

Regarding `Cc1nc(CN2CCOC3(CCCC3)C2)oc1C`, the INHIBITION is reported as -101%. As to `O[C@@H]1C[C@H]2CN(Cc3ccsc3)[C@@H](Cc3ccccc3)CN2C1`, the INHIBITION amounted to 71.6%. On to `C[C@@H]1CN2C[C@H](O)CC2CN1Cc1ccncc1` (some centres undefined), for which the INHIBITION is given as -64.4%. The result for `C[C@H]1CN2C[C@H](O)CC2CN1Cc1ccncc1` (some centres undefined) reads -85.4%; that for `Cc1ccc(-n2nnc(CC(=O)N3CCN(C4CC4)CC3)c2C)cc1`, -35.9%. The result for `COc1cccc(C2SCC(=O)Nc3n[nH]cc32)c1OC(C)C` (centres undefined) reads -75.3%; that for `Cc1cccc(CNC(CN2CCN(C)CC2)c2ccccc2)c1` (centres undefined), 83.5%; that for `O=C(Cc1ccccc1)N1CCN(CC(O)c2ccc(F)cc2)CC1` (centres undefined), -118%. Turning to `Cc1cnn(CC(C)NCc2cccc(C#N)c2)c1` (centres undefined), the INHIBITION is on record as -41.8%.

With `Cc1ccc(CC(=O)N2CCN(CC(O)c3ccccc3)CC2)cn1` (centres undefined), the INHIBITION is recorded as -130%. As for `Cc1ccc(CNC(CN2CCN(C)CC2)c2ccccc2)cc1` (centres undefined), the INHIBITION turned out to be 79.5%. For the compound `COc1cccc(CNC(CN2CCN(C)CC2)c2ccccc2)c1` (centres undefined), the INHIBITION amounted to 82%.

For the compound `CN1CCN(CC(NCc2ccc(F)c(F)c2)c2ccccc2)CC1` (centres undefined), the INHIBITION turned out to be 83.8%. Turning to `COc1cccc(CC(C)NC(=O)NC(C)C)c1` (centres undefined), the INHIBITION is reported as -64.2%. `O=C(Cc1ccc(F)cc1)N1CCN(CC(O)c2ccccc2)CC1` (centres undefined): the INHIBITION is -18%.

On to `COc1cccc(CC(C)NC(=O)NCc2ccn(C)c2)c1` (centres undefined), for which the INHIBITION is on record as -91.8%.
